High-throughput results (PubChem)
Compounds with a hit are over-represented: about 3.9% of the library has one in this group of screens.
BoNT-F LC inh – inhibitors of Botulinum neurotoxin F light chain protease; 0.22% of 360,000 active; Multiplex microsphere protease cleavage assay, flow cytometry; AID 588497; inhibition, % at 10 µM; in the data active means inhibition above about 35%, passing the limit was not always enough; inconclusive means no clear call, values can overlap the other calls; further: plate controls were buffer without enzyme for full effect and enzyme alone for no effect
3CLpro inhibitor – SARS-CoV 3CLpro protease inhibition; P0C6X7; recombinant SARS-CoV 3CLpro, quenched FRET peptide cleavage; inhibition, % at 6 µM; 0.14% of 290,000 active; AID 1706; in the data active means inhibition above about 12%
CCHFV vOTU inh – blocks the CCHF virus ovarian tumor domain protease; CCHFV vOTU protease, Pep-AMC fluorescence; inhibition, % at 11.5 µM; 0.55% of 370,000 active; in the data active means inhibition above about 30%; further: 0% = vehicle wells with enzyme and 100% = no enzyme wells
Bead autofluor – flagged as autofluorescent in microsphere protease counterscreen; AID 624483; 3.1% of 360,000 active; compound autofluorescence counterscreen, microsphere flow cytometry; hits give high values; fluorescence intensity (test concentration not listed); in the data active means fluorescence intensity above about 16000; inconclusive means no clear call, values can overlap the other calls
Anthrax LF prot – anthrax lethal factor protease inhibition | multiplex microsphere protease cleavage assay, LF | inhibition, % at 10 µM | 0.12% of 360,000 active | AID 588501; further: plate controls were buffer without enzyme for full effect and enzyme alone for no effect
BoNT-A LC inh2 – blocks Botulinum neurotoxin A light chain protease; 0.17% of 360,000 active; multiplex microsphere protease substrate cleavage, flow cytometry; AID 588499; inhibition, % at 10 µM; further: plate controls were buffer without enzyme for full effect and enzyme alone for no effect
* hit, by the source's call; ? = inconclusive; nt = no result given. Unless noted, no stated cut-off is given here; in the data, active means inhibition above about 30%; inconclusive means no clear call, values can overlap the other calls; inactive means below that.

SMILES	BoNT-F LC inh	3CLpro inhibitor	CCHFV vOTU inh	Bead autofluor	Anthrax LF prot	BoNT-A LC inh2
CCN(CC)S(=O)(=O)c1ccc(C(=O)NCc2cccs2)cc1	-1	4	1	21571*	2	1
O=C(CN1C(=O)c2ccccc2C1=O)Nc1cccc2cccnc12	-3	4	-1	5918	-1	0
CCOc1ccc(/C=N/NC(=S)Nc2c(C)cccc2C)cc1	-8	11	15	2990	0	-1
CC(=O)c1cc(-c2ccccc2S(=O)(=O)NC(C)(C)C)c(=O)n2c1CCC2	nt	nt	-8	nt	nt	nt
CCCS(=O)(=O)c1c(S(=O)(=O)CCC)c2c(N)cccn2c1C(=O)c1ccccc1	-1	1	8	16615*	-2	?
COCCCNC(=O)C[C@H]1C[C@@]2(C(=O)OC)C(=C[C@H](C(C)(C)C)O[C@@H]2C)N(Cc2cccc3ccccc23)C1=O	nt	nt	19	nt	nt	nt
O=C(N[C@H](Cc1ccccc1)C(=O)N1CCN(c2ccc(Cl)cn2)CC1)[C@H]1O[C@@H](n2ccc(=O)[nH]c2=O)[C@H](O)[C@@H]1O	nt	nt	-6	nt	nt	nt
COc1ccc(S[C@]2(C(=O)N3CCN(c4ncccn4)CC3)CC(=O)N(c3ccccc3)[C@@H]2c2ccc(OC)cc2)cc1	nt	nt	0	nt	nt	nt
O=C1CCCC(O)=C1N=Nc1c(Cl)cc(C(F)(F)F)cc1Cl	?	4	6	2889	83*	4
CCOC(=O)CSc1nnc(CSc2nc3sc4c(c3c(=O)[nH]2)CCC4)n1-c1ccccc1	2	-6	5	21953*	1	0
CC(C)c1[nH]nc2c1C(c1cccs1)C(C#N)=C(N)O2 (centres undefined)	-6	0	8	20949*	2	-4
O=C(N[C@H](Cc1ccccc1)C(=O)NCC1CCCCC1)[C@H]1O[C@@H](n2ccc(=O)[nH]c2=O)[C@H](O)[C@@H]1O	nt	nt	-17	nt	nt	nt
CC(C)(C)c1ccc(S(=O)(=O)N2CCCC2C(=O)N2CCN(c3ccccc3)CC2)cc1 (centres undefined)	nt	nt	12	nt	nt	nt
CCC(CO)Oc1cc(NCc2ccccc2)c2ncn(C(C)C)c2c1 (centres undefined)	1	nt	10	4155	2	-1
CC(C(=O)NC1CCCC1)N1C(=O)c2cccc3cccc1c23 (centres undefined)	-11	-7	-7	?	0	-3
COC(=O)[C@]12C[C@H](CC(=O)NCC3CCCCC3)C(=O)N(Cc3ccccc3)C1=C[C@H](C1CCCC1)O[C@@H]2C	nt	nt	22	nt	nt	nt
Cc1ccc(-n2c(SCC(=O)Nc3ccc(Oc4ccccc4)cc3)nnc2-c2cccc(C)c2)cc1	nt	nt	6	nt	nt	nt
CCCCNC(=O)c1ccc(N2CCOCC2)c(NS(=O)(=O)c2ccc(OC)cc2)c1	8	-2	-9	20173*	2	9
CN(Cc1ccccc1)C(=O)c1cc(-c2ccc(Br)cc2)on1	-2	-2	-12	23868*	-3	-1
CCN(CC)S(=O)(=O)c1cccc(C(=O)NCCc2ccccc2)c1	0	-2	2	16952*	-3	-3
CC(=O)Nc1ccc(S(=O)(=O)Nc2nnc(C(C)C)s2)cc1	-3	0	4	16628*	-2	0
CCCCNC(=O)C1(C(=O)c2ccc(OC)cc2)CC(c2ccccn2)=NO1 (centres undefined)	nt	nt	2	nt	nt	nt
CCOC(=O)c1c(C)n(O)c2ccc(Cl)cc2c1=O	0	-5	-3	16178*	-1	2
Cc1ccc(C(=O)N2CCCCC2)cc1S(=O)(=O)N1CCCCCC1	1	3	8	5688	1	0
CC(=O)c1ccc(NC(=O)C2CC(c3ccc(F)cc3)=NO2)cc1 (centres undefined)	-3	-2	11	23509*	-2	-1
SMILES	BoNT-F LC inh	3CLpro inhibitor	CCHFV vOTU inh	Bead autofluor	Anthrax LF prot	BoNT-A LC inh2
COc1ccccc1NS(=O)(=O)c1ccc(N/N=C/C=C/c2ccccc2[N+](=O)[O-])c([N+](=O)[O-])c1	-7	-2	-1	2026	-2	-1
C=CCn1c(SCC(=O)O)nnc1-c1ccccc1	0	-2	-5	22122*	-6	0
Cn1c(SCC(=O)Nc2ccccc2F)nnc1-c1ccc(S(=O)(=O)N2CCOCC2)cc1	5	1	-2	14730	0	5
CCOC(=O)CSc1nnc2n1C(C)(C)Cc1ccccc1-2	2	4	2	16513*	-2	1
COC(=O)c1ccccc1NC1=C/C(=N\S(=O)(=O)c2cccs2)c2ccccc2C1=O	-8	5	9	3481	-15	0
CCOC(=O)N1CCN(C(=O)CN(c2ccc(OC)c(OC)c2)S(C)(=O)=O)CC1	2	4	-6	16773*	1	-1
Nc1nncn1C(=O)CCc1ccccc1	-4	-1	23	22172*	-1	?
O=C(Nc1ccccc1C(F)(F)F)OC1CCC12CCC(c1ccccc1)CC2 (centres undefined)	nt	nt	12	nt	nt	nt
CC(C)Nc1oc(Cc2cccc3ccccc23)nc1C#N	1	1	-4	24202*	-4	?
Cn1c(NC(=O)c2ccccc2)c(-c2ccccn2)c(=O)c2ccccc21	1	-3	3	20450*	3	-1
O=C(NCCCN1CCN(c2ccc(F)cc2)CC1)NCc1ccccc1	nt	nt	12	nt	nt	nt
COc1ccc(Oc2cccc3c2S(=O)(=O)N(C2CC2)C[C@@H](COCc2ccccc2)O3)cc1	nt	nt	5	nt	nt	nt
COCCCNc1nc(N)c([N+](=O)[O-])c(Nc2cc(OC)ccc2OC)n1	nt	-3	8	nt	nt	nt
C=CCNc1cccc2c1S(=O)(=O)N[C@H](C)CO2	nt	nt	-3	nt	nt	nt
Cc1ccc2nc(-c3ccc(NC(=O)CSc4nnc(-c5cc(-c6ccc(F)cc6)n[nH]5)n4N)cc3)sc2c1	nt	nt	-2	nt	nt	nt
CCC(NC(=O)OC(C)(C)C)C(=O)Oc1cc(C)cc2oc(=O)c3c(c12)CCC3 (centres undefined)	-2	-4	-7	20994*	0	-1
CCCCN(C(=O)Nc1ccc(Cl)cc1)C1CCN(C(C)=O)CC1	7	0	-3	17864*	1	5
CCCCOC(=O)c1cccc(NC(=O)CCC(=O)O)c1	-1	3	-1	20646*	1	?
Cc1ccc(N2CCN(CCc3nc4cc(NC(=O)c5ccco5)ccc4n3C)CC2)cc1	-4	-6	-4	24375*	-6	-2
CCCc1cc(C(=O)Nc2cc(C)on2)no1	-15	-3	4	5070	-9	-1
O=C(COc1ccc(F)cc1)NCC1CCCO1 (centres undefined)	-4	1	2	24747*	0	?
Cc1[nH][nH]c(=O)c1C(c1ccc(-c2ccc(C(=O)O)cc2)o1)c1c(C)[nH][nH]c1=O	-4	3	26	3861	0	-1
Cc1cccc(C)c1N1C(=O)[C@@H]2C(c3ccccc3Cl)=NO[C@@H]2C1=O	8	2	-4	5482	-2	0
CCOC(=O)Cn1nnc(-c2ccc(S(C)(=O)=O)cc2)n1	-2	-3	-8	23651*	-2	0
CSc1nncc(/C(C)=N\Nc2cccc(C)c2)n1	-3	0	-5	3131	-2	-1
COc1cc(NS(=O)(=O)c2ccc(C)cc2)c2ncccc2c1	-8	-3	-4	8344	-12	-1
Cc1cc(C)cc(C(=O)OCCN2CCN(C3CN(Cc4cn(Cc5ccc([N+](=O)[O-])cc5)nn4)S(=O)(=O)C3)CC2)c1 (centres undefined)	nt	nt	12	nt	nt	nt
